TLR9-MyD88 inh – blocks human TLR9 binding to MyD88. Q9NR96+Q99836. CHO BLA complementation TLR9-MyD88, CCF4 FRET ratio. inhibition, % at 4.98 µM. hit rate 0.21% among 340,000;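 active = inhibition above the mean over all tested compounds plus 3 SD, cut at about 21% in these data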;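 also: 0% = DMSO only wells and 100% = clavulanate BLA inhibitor control wells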
TLR4 MyD88 comp – blocks binding of human TLR4 to MyD88; HeLa CL3-4 TLR4/MyD88 BLA complementation, FRET ratio; inhibition, % at 8.4 µM; hit rate 0.18% among 200,000; AID 861; in the data active = inhibition above about 25%;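 also: 0% = vehicle and 100% = reference inhibitor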
Neddyl block – blocks human cullin neddylation. TR-FRET cullin neddylation, biochemical. inhibition, % at 25 µM. hit rate 0.58% among 360,000. AID 651699; in the data active = inhibition above about 36%
GC-A act – GC-A (human) enzyme activation; P16066; HEK293 GC-A cells, cGMP TR-FRET, EC30 ANP; 0% at EC30 ANP, 100% saturating ANP; activation, % at 10 µM; hit rate 0.14% among 370,000; in the data active = activation above about 40%
GC-B act – GC-B (human) receptor activation | activation, % at 10 µM | hit rate 0.11% among 370,000 | HEK293-GC-B cells, CNP EC30, cGMP TR-FRET; 0% at EC30 CNP, 100% saturating CNP | P20594 | AID 1920062;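 active = activation at 10 µM reaching about 35% in either raw or pattern-adjusted values, limit read from the data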
NOD2 RIPK2 PPI – NOD2-RIPK2 protein interaction inhibition; O43353; CHO BLA complementation NOD2-RIPK2, CCF4 ratio; inhibition, % at 4.98 µM; hit rate 0.38% among 360,000; in the data active = inhibition above about 21%;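 also: 0% = vehicle only and 100% = reference blocker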
Target sequence (O43353 whole entry, looked up): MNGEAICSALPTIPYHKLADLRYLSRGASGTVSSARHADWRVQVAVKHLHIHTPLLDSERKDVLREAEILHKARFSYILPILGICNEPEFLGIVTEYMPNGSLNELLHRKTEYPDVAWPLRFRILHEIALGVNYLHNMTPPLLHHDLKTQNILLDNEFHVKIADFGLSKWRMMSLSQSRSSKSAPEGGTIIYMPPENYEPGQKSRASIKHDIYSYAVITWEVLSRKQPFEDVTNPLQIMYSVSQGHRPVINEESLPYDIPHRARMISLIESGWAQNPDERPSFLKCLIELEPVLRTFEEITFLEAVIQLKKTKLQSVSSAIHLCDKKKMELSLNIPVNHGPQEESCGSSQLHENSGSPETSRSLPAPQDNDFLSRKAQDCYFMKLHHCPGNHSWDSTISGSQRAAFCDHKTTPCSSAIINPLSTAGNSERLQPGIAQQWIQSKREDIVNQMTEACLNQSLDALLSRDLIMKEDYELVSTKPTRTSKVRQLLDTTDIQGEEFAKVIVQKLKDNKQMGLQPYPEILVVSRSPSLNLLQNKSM
Neddyl conf – cullin neddylation inhibition, confirmation; shares compounds with Neddyl block; TR-FRET cullin neddylation biochemical assay; calls only at 25 µM; hit rate 13% among 1,800; AID 652217; in the data active = inhibition above about 40%;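 also: neddylation substrate is the cullin 1 ring ligase complex with SKP2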
An asterisk follows results filed as active; i = inactive; . = no result shown; + = active, no number. The list is not random: actives were taken first. Their share in the collection is about 1.2%.

SMILES | TLR9-MyD88 inh | TLR4 MyD88 comp | Neddyl block | GC-A act | GC-B act | NOD2 RIPK2 PPI | Neddyl conf
NC(=S)N=Nc1c(O)n(Cc2ccccc2)c2ccccc12 | 2.5 | -15.0 | -6.1 | -4.5 | 1.5 | -7.8 | .
Cc1c(OCc2nn[nH]n2)ccc2c3c(c(=O)oc12)CCC(C)C3 (configuration not stated) | 2.9 | -0.2 | 47.0* | -1.7 | -2.0 | -1.4 | i
CC1CCC(NC(=O)c2ccc(NC(=O)CC3SC(N4CCCC4)=NC3=O)cc2)CC1 (configuration not stated) | -4.6 | . | 18.5 | -1.3 | 6.6 | -0.1 | .
CCCc1c(C(=O)N/N=C/c2ccc3c(c2)OCO3)nnn1-c1nonc1N | 2.4 | . | 41.8* | 3.2 | -5.5 | -8.9 | i
O=S(=O)(c1ccc(Cl)cc1)N1CCN(c2ccc(N3CCOCC3)nn2)CC1 | 2.9 | -8.7 | 43.3* | -17.8 | -11.8 | -3.8 | i
Cn1nc(C(F)(F)F)c(-c2cccc(C(F)(F)F)c2)c1NC(=O)c1ccco1 | -0.9 | . | 42.7* | 5.6 | -4.7 | -9.3 | i
CSc1ccc(/C=C/C(=O)OCC(=O)NCC2CCCO2)cc1 (configuration not stated) | 3.2 | . | 66.5* | 1.2 | -0.6 | 1.6 | .
COC(=O)C1=C(C)Nc2sc(C(N)=O)c(N)c2C1c1ccncc1 (configuration not stated) | 7.8 | 7.0 | 41.9* | -3.7 | -1.1 | -9.4 | i
CCc1ccc2c(c1)C(=O)C[C@]1(CCC[C@H](C)C1)O2 | 1.0 | . | 26.2* | 0.3 | 1.3 | 9.1 | i
Cc1cc(=O)n2c(nc3ccccc32)[nH]1 | -13.8 | -3.2 | . | -0.2 | -1.6 | -1.2 | .
N#CCOc1ccc2oc(-c3ccco3)cc(=O)c2c1 | . | -0.4 | . | . | . | . | .
N#Cc1nc(-c2ccco2)oc1NCc1ccccc1Cl | . | . | 39.4* | 6.3 | 3.7 | -0.3 | i
CN(Cc1ccccc1)Cc1cc(=O)oc2ccc3ccccc3c12 | . | . | 2.3 | 4.7 | 2.6 | -2.1 | .
CC1(C)CC(=O)C2=C(C1)NC(SCC(N)=O)=C(C#N)C21CCCCC1 | 7.3 | -6.5 | 11.8 | -2.9 | 0.6 | -4.5 | .
O=C(CCc1ccccc1)N[C@H]1[C@H](OCc2ccccc2)CCC[C@@]12C(=O)N(Cc1ccccc1)c1ccccc12 | . | . | . | -2.5 | -7.0 | . | .
c1ccc(CNc2c3ccccc3nc3ccccc23)cc1 | -4.2 | . | 30.5 | -4.9 | -6.3 | -10.1 | .
CSc1nnc(NC(=O)c2nc(S(=O)(=O)Cc3ccccc3)ncc2Cl)s1 | -6.2 | . | 11.3 | 5.6 | 7.4 | 5.8 | .
Nc1nc(Br)c2c(F)cccc2c1-c1ccc(F)cc1 | -4.4 | 6.4 | 39.8* | -11.6 | -11.4 | 8.8 | i
C[C@@H](N)C(=O)Nc1ccc(Cl)cc1C(=O)c1ccc[nH]1 | . | . | . | 2.7 | -5.5 | . | .
COc1cccc(CC(=O)Nc2ccc(S(=O)(=O)Nc3nccs3)cc2)c1 | 6.6 | . | -5.7 | 4.0 | 2.7 | -3.0 | .
CC1(C)Cc2c(C#N)c(NCCN3CCOCC3)nc(-c3ccco3)c2CO1 | 0.7 | -10.1 | -110.7 | 1.7 | 1.4 | 4.2 | .
O=C(COC(=O)/C=C/c1ccccc1)NCC1CCCO1 (configuration not stated) | 6.6 | 9.7 | -4.1 | 3.4 | -1.9 | -4.1 | .
CCc1ccccc1NC(=O)c1cc(C)nn1-c1ccccc1 | . | . | . | 3.0 | -0.2 | . | .
Cc1ccc(C(=O)COC(=O)COc2ccccc2[N+](=O)[O-])s1 | -10.3 | . | -53.0 | -2.2 | -0.2 | -13.5 | .
CC(C)(C)NC(=O)C(c1ccccc1)n1c(=O)c(-c2ccccc2)nc2ccccc21 (configuration not stated) | . | . | 42.6* | -9.2 | -7.5 | -13.0 | i
SMILES | TLR9-MyD88 inh | TLR4 MyD88 comp | Neddyl block | GC-A act | GC-B act | NOD2 RIPK2 PPI | Neddyl conf
Fc1ccc(-c2n[nH]c(=S)n2N=Cc2cccc(OCc3ccccc3)c2)cc1 | . | . | . | -5.4 | -4.4 | . | .
N#Cc1c2c(c(NCCOCCO)n3c1nc1ccccc13)CCCC2 | 10.2 | -13.3 | 48.7* | 4.4 | 2.2 | 2.8 | +
Cn1c(=S)c2[nH]c(SCCC(C)(C)C)nc2n(C)c1=O | -4.2 | . | -34.2 | 44.1* | 50.2* | -3.3 | .
O=C1N2Cc3ccccc3C2CS(=O)(=O)N1CCc1ccccc1 (configuration not stated) | . | . | . | -5.0 | -4.8 | . | .
COc1ccc2nc(NC(=O)c3ccco3)sc2c1 | 4.0 | . | 48.4* | 3.8 | -2.1 | -6.9 | .
Cc1ccc(NC(=O)c2ccccc2OCC(=O)Nc2ccccc2F)cc1S(=O)(=O)N(C)C | -5.2 | . | 9.5 | 5.8 | 5.9 | 5.2 | .
COc1ccc(C(=O)NC2CC3CCCC(C2)N3Cc2ccccc2)c(OC)c1 (configuration not stated) | 1.8 | . | 41.7* | -2.4 | 7.7 | 4.2 | i
CCOC(=O)C1=C(C)NC(C)=C(C(=O)OCC)C1C(=O)OCC(=O)N(C)Cc1ccccc1 | -3.5 | . | 40.3* | -9.0 | -8.9 | -9.1 | i
O=C(NC1CCCC1)N1CCC(c2nc3ccc(Cl)cc3[nH]2)CC1 | . | . | . | -8.6 | -8.5 | . | .
Cc1cnc(NC(=O)c2ccc(-c3nc4ccccc4s3)o2)s1 | 0.0 | -0.6 | 41.3* | 0.7 | -2.1 | -2.2 | i
O=c1[nH]c2ccc(S(=O)(=O)N3CCN(C4CCCCC4)CC3)cc2[nH]c1=O | 4.2 | -11.2 | 39.5* | 3.6 | 4.2 | -4.9 | .
C=CCN(CC=C)Cc1c(C)[nH]c2ccc(C(=O)OCC)cc2c1=O | -4.4 | -7.3 | 44.0* | 0.7 | 0.9 | 0.9 | i
CCn1c(-c2ccsc2)nc2c1c(=O)[nH]c(=O)n2Cc1ccccc1 | -13.3 | 10.6 | -84.0 | 30.8 | 41.8* | 2.8 | .
CC(C)(C)NC(=O)C(c1ccccc1)n1c(-c2ccc(-c3ccccc3)cc2)nc2ccccc21 (configuration not stated) | . | . | -76.1 | -9.0 | -4.3 | 1.7 | .
CCCCc1c(-c2ccccc2OC)ncn1Cc1cccc(F)c1 | . | . | . | -16.5 | -15.3 | . | .
CC(=O)Nc1cc(C)c2nc(NC(C)=O)sc2c1 | 1.6 | . | -1.6 | -1.0 | 0.8 | -9.8 | .
C[C@@H]1CN([C@H](C)CO)C(=O)CCCn2nncc2CO[C@H]1CN(C)C(=O)Nc1ccc2c(c1)OCCO2 | . | . | . | 3.9 | 0.7 | . | .
Cc1csc(SCC(=O)N(C)C2CCS(=O)(=O)C2)n1 (configuration not stated) | -7.0 | . | 11.5 | 4.9 | 90.4* | -9.5 | .
Cc1c(Cl)ccc2sc(NC(=O)CN3C(=O)c4ccccc4C3=O)nc12 | -4.9 | -1.1 | 4.3 | 11.3 | -4.0 | -5.7 | .
O=C(Nc1cccc(F)c1)c1cccnc1NCCc1ccccc1 | -3.6 | -15.5 | 44.0* | 2.6 | -2.2 | -3.2 | i

Assay outcomes from PubChem.
